Consider 40 compounds from PubChem BioAssay (NCI).

This is part of a sample that, as a whole, favours compounds with a hit. Of some 83,000 tested, about 20% had one in any assay.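 Note: values are percent growth. 100 is the growth of untreated cells, values between 100 and 0 indicate rising inhibition; between -100 and 0 indicates cell death.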 Calls of active or inactive are those of the source.

This assay concerns SK-MEL-28 melanoma. Briefly: NCI-60 one-dose screen, 48 h (100 = growth as untreated, 0 = no growth, -100 = all killed). The settings on record: 10 µM unless noted. The method, then:
Growth inhibition of the SK-MEL-28 human tumor cell line is measured as a screen for anti-cancer activity. Cells are grown in 96 well plates and exposed to the test compound for 48 hours. Compounds are tested at a single concentration, which is 10^-5 M for most compounds. The reported endpoint is percent growth (GI% or GIPRCNT), where numbers from 0 - 100% represent growth inhibition, and numbers from -100% - 0 represent cell death. For example, a value of 40 represents 60% growth inhibition. A value of 0 means no net growth occurred over the course of the experiment. A value of -40 indicates 40% of cells at the beginning of the experiment died by the end of the experiment. A value of -100 means all cells are dead at the end of the experiment.
NCI-60 Human Tumor Cell Lines Screen was performed using the standard one-dose NCI protocol, which is described in more detail at https://dtp.cancer.gov/discovery_development/nci-60/default.htm.
Compounds with GIPRCNT values below 10 were considered active. Activity score was based on GIPRCNT using the following formula: […]
Score is 0 for GIPRCNT values of 100 or above, 50 for GIPRCNT values of 0, and 100 for GIPRCNT values of -100.
`O=C(Nc1cc(C(F)(F)F)cc(C(F)(F)F)c1)Nc1ccc2oc(=O)ccc2c1`: the growth is 34.8% (inactive).
Regarding `O=C(COc1ccc(/C=C2\C(=O)Nc3ccc(F)cc32)cc1)Nc1ccccc1`, the growth is 106% (inactive).
For `CN1CCN(c2ccc(Nc3nc(NCCNC(=O)c4ccccc4)c4sccc4n3)cc2)CC1` the value was 59.5% (inactive); for `CCCN1C=C/C(=C\C(=O)n2ccc3ccccc32)c2ccccc21`, 90.6% (inactive).
For `O=[N+]([O-])c1ccc(NC(=S)NNC(=S)Nc2ccc(F)cc2)cc1` the value was 98.4% (inactive); for `O=C(NNc1nc2cc(F)cc(F)c2n2cccc12)c1cccnn1`, 23.9% (inactive); for `C=C(C)[C@@H]1CC[C@]2(C(=O)O)CC[C@]3(C)[C@H](CC[C@@H]4[C@@]5(C)C/C(=C/c6ccccn6)C(=O)C(C)(C)[C@@H]5CC[C@]43C)[C@@H]12`, 64% (inactive).
As for `Cc1ccc(C(=O)Nc2ccc(CNCCN3CCOCC3)c(C(F)(F)F)c2)cc1C#Cc1cnc2cccnn12`, the growth was -6.46% (active).
Next, `Cc1cc2nc3c4cc(C#N)ccc4n(CCN(C)C)c3nc2cc1C`: -50.1% (active).
Next, `Cc1ccc(N2CCN(C3=C(Cl)C(=O)c4ncccc4C3=O)CC2)cc1`: 80.9% (inactive); `O=C(NCCNc1cc(-c2cn(-c3ccccc3)nc2-c2cccc(O)c2)ccn1)Nc1cc(C(F)(F)F)cc(C(F)(F)F)c1`: 96.9% (inactive).
Next, `O=C(CCCCCCNC(=O)C(O)(O)C(F)(F)F)Nc1ncc(-c2ccc(Br)cc2)s1`: 3.46% (active); `CN(C)CCNc1ccc2ncc(C#Cc3cncc(C(=O)Nc4ccc(CN5CCN(C)CC5)c(C(F)(F)F)c4)c3)n2n1`: 75% (inactive); `O=C(CSc1nc2ccccc2c(=O)n1-c1ccc(Cl)cc1)N/N=C/c1ccc(Oc2ccc(Cl)cc2)cc1`: 3.17% (active).
`CSc1ccc(C(=NNS(=O)(=O)c2ccc(C)cc2)c2ccc(Cl)cc2)cc1`: the growth is 102% (inactive).
Take `CCCCCN1C(=O)/C(=c2\sc3n(c2=O)C2C(NN=3)N(CC)C(=O)N2CC)c2cccc(C)c21` (stereo not given): the growth was 62.4% (inactive).
As to `C/C(=C(/C)C1CC1CCNC1CCC(NC(=O)OC(C)(C)C)CC1)c1ccccc1` (stereo not given), the growth was 35.5% (inactive).
For `CCCCN1C(=O)/C(=c2\sc3n(c2=O)C2C(NN=3)N(CC)C(=O)N2CC)c2cccc(C)c21` (stereo not given) the value was 68.2% (inactive).
Next, `CN(C)c1ccc(/C=N/Nc2nc(N/N=C/c3ccc(N(C)C)cc3)nc(N3CCCCC3)n2)cc1`: 41.7% (inactive).
Take `CC1=C(C)C(=O)C(Nc2ccc(C)c(C)c2)=C(Br)C1=O`: the growth is 111% (inactive).
Regarding `CCN(CC)CCOc1ccc(C(=C(C)Cc2ccc(OC)cc2)c2ccc(OCCN(CC)CC)cc2)cc1`, the growth was -82% (active).
On to `CN1CCN(c2ccc(Nc3nc(NCCCNS(=O)(=O)c4cccc5ccccc45)c4sccc4n3)cc2)CC1`, for which the growth is -80.9% (active).
Next, `Clc1ccc(CSc2nnc(-c3ccc(Cl)cc3)n2-c2ccccc2)cc1`: 98.8% (inactive); `O=C(CSc1nc2ccccc2c(=O)n1CCc1ccccc1)Nc1ccc(S(=O)(=O)Nc2ccc(Cl)nn2)cc1`: 108% (inactive); `CC1=C(C)C(=O)C(Nc2ccc3c(c2)OCO3)=C(Br)C1=O`: 110% (inactive).
In the case of `C#CCOc1ccc(/C=N/Nc2nc(-c3ccc(OC)cc3)cs2)cc1`, the growth was 102% (inactive).
Next, `O=C1C(N2CCN(c3ccccc3)CC2)=C(Cl)C(=O)c2ncccc21`: 83% (inactive).
For the compound `C=CCSC1=NC2C(N(CC)C(=O)N2CC)N1/N=C/C=C/c1ccccc1OC` (stereo not given), the growth was 84.3% (inactive).
With `CN1CCN(c2ccc(Nc3nc(NCCCNS(=O)(=O)c4cccc(F)c4)c4sccc4n3)cc2)CC1`, the growth is -77.4% (active).
In the case of `COc1ccc(C(C)=C(c2ccc(OCCN3CCCCCC3)cc2)c2ccc(OCCN3CCCCCC3)cc2)cc1`, the growth was -89.3% (active).
Next, `COc1ccc(-c2c3c(cn2Cc2cccc(OC)c2)-c2oncc2CCC3)cc1`: 110% (inactive).
Next, `CCN(CC)S(=O)(=O)c1ccc(-c2nc(C(Cl)Cl)nc3cc(-c4ccc(F)cc4)nn23)cc1`: 27.9% (inactive); `CCOC(=O)c1c(N)c(C#N)cn1Cc1ccc(Cl)cc1Cl`: 92.6% (inactive).
For `Clc1ccc2c(N/N=C/c3c[nH]c4ccccc34)ccnc2c1` the value was -92.7% (active); for `C[C@]12CC[C@H]3[C@@H](CC=C4C[C@@H](O)CC[C@@]43C)[C@@H]1CC[C@@H]2[C@](C)(O)CCc1cccnc1`, 74.4% (inactive).
As to `Cn1cc(-c2nn3cc(-c4ccncc4)nc3s2)c2cc(F)ccc21`, the growth is 105% (inactive).
Consider `C#C[C@]1(O)CC[C@H]2[C@@H]3CC=C4c5sc(Nc6cc(Cl)ccc6OC)nc5CC[C@]4(C)[C@H]3CC[C@@]21C`, for which the growth was -59.1% (active).
For `Cc1ccccc1N1CCN(C2=C(Cl)C(=O)c3ncccc3C2=O)CC1` the value was 35.9% (inactive).
Next, `CCOC(=O)c1cccc(NC2=C(Cl)C(=O)c3nc(C)ccc3C2=O)c1`: 103% (inactive); `CC1=C(C)C(=O)C(Nc2cccc(C)c2)=C(Br)C1=O`: 115% (inactive).
